Assay in all cases: yeast three-hybrid, YBZ-1, SC-Leu-His + 0.5 mM 3-AT, 4 days
What all share (settings): tags: N-Gal4 AD-HA kept; label: inside an RPR1-promoter hybrid RNA with tandem MS2 sites; ssRNA

One assay concerns the target PUM1 PUF domain R8-GFR (Homo sapiens, UniProt Q14671 828-1176, N1122G;Y1123F;Q1126R). An outline of the steps:
(§1)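 The interaction score is the logarithmic change in variant frequency from input to selection. It uses log2, with a pseudocount of 1 for absent variants, and frequencies came from PCR-amplified, Illumina-sequenced repeat regions. The libraries were Pumilio-1 PUF domains randomized at the three base-contacting residues per repeat, co-expressed with matching RNA elements in strain YBZ-1 (LexA–MS2 coat fusion, HIS3 reporter). Plating lasted four days on SC-Leu (input) or SC-Leu-His + 0.5 mM 3-AT (selection).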

The target in a further assay is T1, PUM1 PUF domain R6-CFR (Homo sapiens, UniProt Q14671 828-1176, N1043C;Y1044F;Q1047R).
T1 sequence: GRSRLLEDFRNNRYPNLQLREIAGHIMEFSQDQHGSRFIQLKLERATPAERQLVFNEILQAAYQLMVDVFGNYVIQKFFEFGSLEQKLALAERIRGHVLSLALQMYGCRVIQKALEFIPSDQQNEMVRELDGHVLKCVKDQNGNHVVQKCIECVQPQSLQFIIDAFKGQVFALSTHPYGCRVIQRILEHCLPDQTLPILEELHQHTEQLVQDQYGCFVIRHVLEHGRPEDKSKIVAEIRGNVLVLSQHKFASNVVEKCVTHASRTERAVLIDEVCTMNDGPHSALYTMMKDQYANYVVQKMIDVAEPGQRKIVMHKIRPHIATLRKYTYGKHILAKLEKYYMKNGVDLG
An outline of the steps: as §1

The next assay deals with T2, PUM1 PUF domain R6-LFG (Homo sapiens, UniProt Q14671 828-1176, N1043L;Y1044F;Q1047G).
T2 sequence: T1 sequence with C216L, R220G
An outline of the steps: as §1

Another assay deals with PUM1 PUF domain R5-KPV (Homo sapiens, UniProt Q14671 828-1176, C1007K;R1008P;Q1011V). An outline of the steps:
as §1

For a further assay, the target named is PUM1 PUF domain R5-RKG (Homo sapiens, UniProt Q14671 828-1176, C1007R;R1008K;Q1011G). An outline of the steps:
as §1

For a further assay, the target named is PUM1 PUF domain R5-SRK (Homo sapiens, UniProt Q14671 828-1176, C1007S;Q1011K). An outline of the steps: as §1
For the next assay, the target named is PUM1 PUF domain R5-SRV (Homo sapiens, UniProt Q14671 828-1176, C1007S;Q1011V). Put shortly: as §1
Another assay addresses PUM1 PUF domain R5-PLD (Homo sapiens, UniProt Q14671 828-1176, C1007P;R1008L;Q1011D). Put shortly:
as §1

For another assay, the target named is PUM1 PUF domain R3-LYE (Homo sapiens, UniProt Q14671 828-1176, C935L;R936Y;Q939E). Put shortly: as §1
In a further assay the target is PUM1 PUF domain R3-WFS (Homo sapiens, UniProt Q14671 828-1176, C935W;R936F;Q939S). Put shortly:
as §1

Numbering of substitutions follows the chain as printed.

In the case of “GGCUAGAACUAGUGGAUCCCCCGGCGCCCGGCGGCUCGAGCCCGGGUAAGCGUAAAUAGUCUGCAUGCCGCCGGGCGCCAUGCCUGCAGGUCGACUCUAGAAAACAUG”, the binding signal in the assay with PUM1 PUF domain R8-GFR was 4.51 log2 enrichment (interaction score).
Consider “GGCUAGAACUAGUGGAUCCCCCGGCGCCCGGCGGCUCGAGCCCGGGUAAGUGAAAAUAGUCUGCAUGCCGCCGGGCGCCAUGCCUGCAGGUCGACUCUAGAAAACAUG”, for which the binding signal is 4.42 log2 enrichment (interaction score) in the assay with PUM1 PUF domain R6-CFR and 5.7 log2 enrichment (interaction score) with PUM1 PUF domain R6-LFG.
Regarding “GGCUAGAACUAGUGGAUCCCCCGGCGCCCGGCGGCUCGAGCCCGGGUAAGUGUUAAUAGUCUGCAUGCCGCCGGGCGCCAUGCCUGCAGGUCGACUCUAGAAAACAUG”, the binding signal in the assay with PUM1 PUF domain R5-KPV is 1.4 log2 enrichment (interaction score); with PUM1 PUF domain R5-RKG, 2.88 log2 enrichment (interaction score); in the assay with PUM1 PUF domain R5-SRK, 5.28 log2 enrichment (interaction score).
For “GGCUAGAACUAGUGGAUCCCCCGGCGCCCGGCGGCUCGAGCCCGGGUAAGUGUGAAUAGUCUGCAUGCCGCCGGGCGCCAUGCCUGCAGGUCGACUCUAGAAAACAUG”, the binding signal with PUM1 PUF domain R5-SRV is 2.79 log2 enrichment (interaction score); in the assay with PUM1 PUF domain R5-SRK, 3.42 log2 enrichment (interaction score).
Consider “GGCUAGAACUAGUGGAUCCCCCGGCGCCCGGCGGCUCGAGCCCGGGUAAGUGUAAAUAGUCUGCAUGCCGCCGGGCGCCAUGCCUGCAGGUCGACUCUAGAAAACAUG”, for which the binding signal was 4.59 log2 enrichment (interaction score) with PUM1 PUF domain R6-CFR; 2.61 log2 enrichment (interaction score) with PUM1 PUF domain R5-PLD; 4.66 log2 enrichment (interaction score) with PUM1 PUF domain R8-GFR; 3.76 log2 enrichment (interaction score) in the assay with PUM1 PUF domain R3-LYE; 0.47 log2 enrichment (interaction score) with PUM1 PUF domain R5-RKG; 0.54 log2 enrichment (interaction score) with PUM1 PUF domain R5-SRV. Besides, the binding signal with PUM1 PUF domain R5-SRK is 3.38 log2 enrichment (interaction score).
Consider “GGCUAGAACUAGUGGAUCCCCCGGCGCCCGGCGGCUCGAGCCCGGGUAAGUGCAAAUAGUCUGCAUGCCGCCGGGCGCCAUGCCUGCAGGUCGACUCUAGAAAACAUG”, for which, in the assay with PUM1 PUF domain R6-CFR, the binding signal is 6.28 log2 enrichment (interaction score).
On to “GGCUAGAACUAGUGGAUCCCCCGGCGCCCGGCGGCUCGAGCCCGGGUAAGUGUCAAUAGUCUGCAUGCCGCCGGGCGCCAUGCCUGCAGGUCGACUCUAGAAAACAUG”, for which the binding signal was 3.85 log2 enrichment (interaction score) with PUM1 PUF domain R5-KPV, 2 log2 enrichment (interaction score) in the assay with PUM1 PUF domain R5-RKG and 2.72 log2 enrichment (interaction score) in the assay with PUM1 PUF domain R5-SRK.
In the case of “GGCUAGAACUAGUGGAUCCCCCGGCGCCCGGCGGCUCGAGCCCGGGUAAGUGUAAUUAGUCUGCAUGCCGCCGGGCGCCAUGCCUGCAGGUCGACUCUAGAAAACAUG”, the binding signal in the assay with PUM1 PUF domain R3-WFS was 2.63 log2 enrichment (interaction score).

The values above are taken from paper PMC8384837, “Expanding the binding specificity for RNA recognition by a PUF domain”.
